Measured values: PubChem BioAssay
A number with no mark means an inactive call. How the calls were made is not given here.

test system: Aerobactin synthetase IucA (Klebsiella pneumoniae hvKP1); assay: Biochemical IucA enzyme inhibition primary screen of the Spectrum library (AID 1346200); conditions: malachite green pyrophosphate, A620, at 8 µM, stronger effect = lower value;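 further: 100% = wells without compound and 0% = wells lacking enzyme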

SMILES | activity remaining
NC(=O)N1c2ccccc2CC(=O)c2ccccc21 | 123%
CC1OC(O[C@H]2/C=C/C=C/C=C/C=C/C=C/C=C/C=C/[C@H](C)[C@@H](O)[C@@H](C)[C@H](C)OC(=O)CC(O)CC(O)CCC(O)C(O)CC(O)CC3(O)C[C@H](O)C(C(=O)O)C(C2)O3)C(O)[C@H](N)C1O (stereo partly specified) | 89.3%
CCN(CC)CCOc1ccc2c(c1)C(=O)c1cc(OCCN(CC)CC)ccc1-2 | 118%
CCCCCCCCCCCCCCCC(=O)OC/C=C(C)/C=C/C=C(C)/C=C/C1=C(C)CCCC1(C)C | 89%
Cn1c(=O)c2c(ncn2CC(O)CO)n(C)c1=O (stereo unspecified) | 104%
COc1ccccc1-c1coc2cc(OC)c(OC)c(OC)c2c1=O | 116%
CC(=O)Oc1cc(C)c2c(c1C(OC(C)=O)OC(C)=O)Oc1c(c(C)c(OC(C)=O)c3c1C(OC(C)=O)OC3=O)OC2=O (stereo unspecified) | 96.1%
Cc1c(C)c2c(c(C)c1O)CCC(C)(CCCC(C)CCCC(C)CCCC(C)C)O2 (stereo unspecified) | 105%
N[C@@H](Cc1cc(I)c(Oc2cc(I)c(O)c(I)c2)c(I)c1)C(=O)O | 117%
CC[C@H]1OC(=O)[C@H](C)[C@@H](O[C@H]2C[C@@](C)(OC)[C@@H](O)[C@H](C)O2)[C@H](C)[C@@H](O[C@@H]2O[C@H](C)C[C@H](N(C)C)[C@H]2O)[C@](C)(OC)C[C@@H](C)C(=O)[C@H](C)[C@@H](O)[C@]1(C)O | 119%
Oc1c(Cl)cc(Cl)cc1Sc1cc(Cl)cc(Cl)c1O | 118%
